Only some compounds are listed: those with a hit (about 2.6% of all), similar ones and a draw of the others.
TLR4-MyD88 BLA: TLR4-MyD88 interaction inhibition in cells. O00206+Q99836. HeLa CL3-4 TLR4/MyD88 BLA complementation, FRET ratio. inhibition, % at 8.4 µM. 200,000 compounds, 0.18% hits. AID 861; in the data active = inhibition above about 25%;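 note: 0% = vehicle and 100% = reference inhibitor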
NOD2-RIPK2 inh: NOD2-RIPK2 protein interaction inhibition | O43353 | CHO BLA complementation NOD2-RIPK2, CCF4 ratio | inhibition, % at 4.98 µM | 360,000 compounds, 0.38% hits; in the data active = inhibition above about 21%;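 note: 0% = vehicle only and 100% = reference blocker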
ABHD5-PLIN5 inh: ABHD5-PLIN5 protein interaction inhibition; 360,000 compounds, 0.78% hits; inhibition, % at 4 µM; Split G. princeps luciferase complementation, luminescence, 4 h; Q00G26+Q8WTS1;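 active = inhibition above the mean inhibition across every tested compound plus 3 SD, cut at about 22% in these data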;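 note: 0% = DMSO only wells and the 100% control is not disclosed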
Granule exo inh: blocks lytic granule exocytosis; TALL-104 LAMP-1 surface exposure, flow cytometry; cells stimulated with thapsigargin and PMA; inhibition, % at 10 µM; 360,000 compounds, 0.66% hits; AID 651702;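 active = inhibition above about 55%, limit read from the data; inconclusive = no clear call, values can overlap the other calls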
PRMT1 inh: inhibitors of human PRMT1 | Q99873 | recombinant PRMT1, activity-based probe fluorescence polarization | inhibition, % at 2.79 µM | 370,000 compounds, 1.3% hits | AID 652257;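 active = inhibition above about 21% made by adding two undisclosed values, limit read from the data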
Target sequence (Q99873 whole entry, looked up): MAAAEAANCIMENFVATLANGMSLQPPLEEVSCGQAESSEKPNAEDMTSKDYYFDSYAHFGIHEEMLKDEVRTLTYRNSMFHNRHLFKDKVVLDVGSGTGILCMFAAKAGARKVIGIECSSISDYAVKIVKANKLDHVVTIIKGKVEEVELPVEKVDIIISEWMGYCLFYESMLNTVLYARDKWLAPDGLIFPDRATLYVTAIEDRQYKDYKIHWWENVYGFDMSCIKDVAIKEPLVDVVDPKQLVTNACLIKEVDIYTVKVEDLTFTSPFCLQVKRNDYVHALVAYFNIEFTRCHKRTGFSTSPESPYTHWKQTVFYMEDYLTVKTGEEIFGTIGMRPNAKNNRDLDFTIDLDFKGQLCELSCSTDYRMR
TLR9-MyD88 block: inhibitors of human TLR9-MyD88 binding | Q9NR96+Q99836 | CHO BLA complementation TLR9-MyD88, CCF4 FRET ratio | inhibition, % at 4.98 µM | 340,000 compounds, 0.21% hits | AID 504734;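 active = inhibition above the mean over all tested compounds plus 3 SD, cut at about 21% in these data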;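 note: 0% = DMSO only wells and 100% = clavulanate BLA inhibitor control wells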
PRMT1 confirm: PRMT1 (human) inhibition, FP confirmation; inhibition, % at 2.79 µM; 3,300 compounds, 42% hits; shares compounds with PRMT1 inh; recombinant His-PRMT1, activity-based probe fluorescence polarization; AID 687036;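 active = mean inhibition across replicates above the hit cutoff derived for the earlier primary screen, cut at about 22% in these data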
* hit, by the source's call; ? = inconclusive; nt = not tested or not shown.

SMILES	TLR4-MyD88 BLA	NOD2-RIPK2 inh	ABHD5-PLIN5 inh	Granule exo inh	PRMT1 inh	TLR9-MyD88 block	PRMT1 confirm
O=C(NCc1ccco1)C1CCCN(S(=O)(=O)c2ccccc2[N+](=O)[O-])C1 (stereo not given)	nt	nt	nt	nt	-2.4	nt	nt
Cc1cc(C)cc(NC(=O)NC2CCN(S(=O)(=O)c3ccc(F)cc3)CC2)c1	nt	nt	nt	nt	1.9	nt	nt
CCCCCOC(=O)CSc1nnc(-c2cc(OC)c(OC)c(OC)c2)o1	6.8	-16.9	-1.2	4.3	-1.1	8.3	nt
NC(=O)c1ccccc1NC(=O)c1cc(S(=O)(=O)N2CCCCC2)ccc1N1CCOCC1	nt	3.7	-4.9	2.5	4.5	6.6	nt
CC(=O)Nc1c(O)c2ccccc2[nH]c1=O	9.6	1.4	-28.7	-2.5	36.2*	-9.8	13.3
CCC(C(=O)NC1C(=O)N2C(C(=O)O)=C(CSc3nnc(C)s3)CSC12)c1ccccc1 (stereo not given)	nt	-2.6	11.8	3.0	28.4*	2.0	17.1
C[C@@H](CO)NC(=O)c1[nH]cnc1C(=O)Nc1ccccc1	nt	nt	nt	nt	-5.3	nt	nt
c1ccc(Cn2ccc3ccc(-c4ccc5ccn(Cc6ccc7ccccc7c6)c5c4)cc32)cc1	nt	nt	nt	nt	1.9	nt	nt
FC(F)(F)c1cccc(-c2cncc(N3CCN(CCN4CCCC4)CC3)n2)c1	nt	-11.7	2.5	38.8	2.3	nt	nt
CCc1c(C(=O)Nc2ccccc2)c(C)[nH]c(=S)c1C#N	-8.3	1.9	0.3	-1.4	42.7*	6.0	87.9*
COc1ccccc1NS(=O)(=O)c1cc(NC(=O)c2sccc2C)ccc1N1CCCC1	-5.1	10.0	-1.9	-2.7	66.3*	-7.7	83.5*
CCOc1ccccc1N(C(=O)c1snc(C(N)=O)c1N)C(C(=O)NC1CCCC1)c1ccco1 (stereo not given)	-6.4	5.6	1.6	-3.6	1.8	-2.6	nt
O=C(NC(=S)NNS(=O)(=O)c1ccc(Cl)cc1)c1cccnc1	9.0	-12.2	-17.2	-0.6	-0.1	nt	nt
CSc1nc2[nH]c(=O)n(O)c(=O)c2n1Cc1ccccc1	nt	-1.8	-3.7	4.9	6.2	4.2	nt
Cc1nc2ncccn2c1-c1csc(Nc2ccccc2)n1	10.0	7.3	-12.4	0.2	-4.6	1.5	nt
O=C1C(N2CCOCC2)=Cc2cccc3cccc1c23	nt	-4.9	-5.8	-2.6	101.1*	7.0	77.3*
Cc1ccc(S(=O)(=O)N2OC(c3ccccc3)C[C@H]2CC=C(c2ccccc2)c2ccccc2)cc1 (stereo not given in full)	nt	nt	nt	nt	-1.1	nt	nt
CN(C)c1ccc(/C=C/c2cc[n+]([O-])cc2)cc1	7.2	nt	nt	nt	nt	nt	nt
O=C(Nc1ccc(C(=O)O)cc1)/C(=C\c1ccco1)NC(=O)c1ccc(Br)o1	nt	3.2	7.0	0.0	25.5*	2.4	-4.1
O=C(CSc1nnc(-c2ccncc2)n1Cc1ccco1)Nc1cccc(O)c1	8.8	-0.8	1.9	0.2	6.4	-10.5	nt
N#Cc1cccc(N=c2ssnc2Cl)c1	-1.2	nt	nt	nt	100.1*	nt	91.9*
C[C@H]1C=C(C(=O)NCc2nc3ccccc3[nH]2)O[C@@H](OCCCCO)C1	nt	-4.2	6.1	1.6	41.4*	-7.8	3.1
CC(=O)OC[C@H]1O[C@@H](O/N=C/[C@@H](C)[C@H](OCc2ccccc2)C(C)C)[C@H](OC(C)=O)[C@@H](OC(C)=O)[C@@H]1OC(C)=O	-4.1	nt	nt	nt	nt	nt	nt
NC(=O)c1sc2nc3c(c(-c4cccs4)c2c1N)CCCC3	-1.5	nt	nt	nt	nt	nt	nt
Cc1c(C(=O)Nc2ccc(F)cc2)cn2c(nc3ccccc32)c1C#N	nt	6.9	-1.9	-2.4	-3.3	-3.1	nt
SMILES	TLR4-MyD88 BLA	NOD2-RIPK2 inh	ABHD5-PLIN5 inh	Granule exo inh	PRMT1 inh	TLR9-MyD88 block	PRMT1 confirm
COCCN(C(=O)CSc1nnc(C)n1Cc1ccccc1)c1c(N)n(Cc2ccccc2)c(=O)[nH]c1=O	-8.4	-2.2	2.1	-2.0	nt	0.7	nt
COc1cccc(Nc2n[nH]c(=S)s2)c1	5.6	-12.9	-13.8	1.7	43.0*	-9.0	35.9*
O=C(NC(Cc1ccccc1)C(=O)O)/C(=C\c1ccco1)NC(=O)c1ccc(Br)cc1 (stereo not given)	5.2	-5.2	8.9	-3.9	35.4*	-6.5	5.2
COc1cccc2c1C(=O)c1c(O)c3c(c(O)c1C2=O)CC(O)(C(C)=O)CC3OC1CC(N(C)C)C(O)C(C)O1 (stereo not given)	nt	2.4	10.0	-2.2	193.2*	-6.7	154.1*
O=C1NC(=S)NC1=Cc1ccco1	nt	-15.1	14.0	38.2	63.8*	-3.3	12.5
O=C(CCN1CCN(c2ccccc2F)CC1)c1ccc(Br)cc1	1.0	3.9	20.1	12.0	nt	4.8	nt
Cc1c(O)nc(SCC(=O)Nc2nccs2)n(-c2ccccc2F)c1=O	nt	-110.0	-6.5	-0.1	27.5*	-11.6	18.0
Cc1cccc(C)c1NC(=O)C(C)n1c(-c2ccc(=O)[nH]c2)nc2ccccc21 (stereo not given)	nt	-6.7	0.9	0.5	5.9	nt	nt
CCOC(=O)c1sc2nc(-c3ccco3)c3c(c2c1N)CC(C)(C)OC3	nt	4.0	29.8*	26.6	41.4*	6.0	43.2*
CCOC(=O)c1cc2c(=O)n3cccc(C)c3nc2n(Cc2ccco2)c1=NC(=O)c1ccc(C)cc1	nt	5.0	-6.6	0.9	nt	-2.1	nt
CCCCN1Cc2c(nc3cc(-c4ccco4)[nH]n3c2=O)C1=O	nt	-4.5	-4.8	-6.6	55.6*	-7.0	18.2
Cc1cccc2sc(NC(=O)Cn3cccc3)nc12	-20.6	-7.2	4.5	1.2	32.5*	6.5	18.7
CC1CCCC(NC2CCCCNC2=O)C1 (stereo not given)	-19.7	-17.4	4.9	19.2	27.2*	-15.0	-6.5
Cc1ccc(Cc2c(-c3ccco3)nc3ccc(Br)cn23)cc1	nt	5.3	58.1*	33.2	31.4*	nt	16.0
Clc1ccc(Cl)c(-c2nn3c(COc4ccccc4)nnc3s2)c1	5.8	0.4	-4.7	-0.6	28.5*	-2.9	-0.1
COc1ccccc1Nc1n[nH]c(=S)s1	5.5	-0.4	0.8	33.9	47.2*	-5.0	8.4
N#Cc1c2nc3ccccc3nc2n2cc(NC(=O)c3ccc(F)cc3)ccc12	0.8	0.2	-0.1	2.4	40.9*	0.4	13.9
O=C(CSc1ncccn1)c1ccccc1Br	1.8	-1.2	-1.1	-4.1	57.2*	-3.5	38.4*
O=C(NC1CC[C@@]23CCCN2C(=O)CCC[C@H]3C1)c1ccccc1 (stereo not given in full)	nt	nt	nt	nt	-3.0	nt	nt

Compound activity: PubChem BioAssay, several laboratories
